In the library only some 2.9% were active in any assay of this set; here they are far more common.
FAS-TE inh: inhibitors of human fatty acid synthase thioesterase domain; P49327; recombinant FAS-TE, OMFH fluorogenic substrate, fluorescence endpoint; inhibition, % at 15 µM; 0.67% of 360,000 active; AID 602261;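 active = compounds whose normalised, plate-corrected inhibition of enzyme fluorescence in the single-dose primary screen is 50% or more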
proKLK7 act: proKLK7 (human) activation, primary screen | P49862 | purified proKLK7, EDANS-DABCYL substrate fluorescence; 100% is mature enzyme control, 0% vehicle | activation, % at 7 µM | 0.9% of 370,000 active | AID 652039;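 active = activation above the mean of all tested compounds plus 3 SD, computed per campaign excluding outliers beyond control limits, cut at about 13% in these data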
Target sequence (P49862 whole entry, looked up): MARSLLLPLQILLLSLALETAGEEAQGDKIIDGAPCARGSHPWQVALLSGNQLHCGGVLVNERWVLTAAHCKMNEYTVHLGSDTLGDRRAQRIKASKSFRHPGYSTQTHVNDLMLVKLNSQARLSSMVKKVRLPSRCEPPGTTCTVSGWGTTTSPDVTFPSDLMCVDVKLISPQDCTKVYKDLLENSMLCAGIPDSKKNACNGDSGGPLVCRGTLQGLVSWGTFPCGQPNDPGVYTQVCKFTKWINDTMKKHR
FXN GAA850 act: increases GAA850 frataxin promoter reporter activity; HEK293 lucGAA850 FXN promoter luciferase reporter, 24 h; percent of 10 µM SAHA response; activation, % at 6 µM; 0.56% of 360,000 active; AID 540364;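 active = activation above the average of all compounds screened plus 3 SD, cutoff fixed separately per campaign, cut at about 7.5% in these data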
SMARCA2 act: SMARCA2 function activation, primary screen | MG213 cells, MMTV-luciferase reporter, dexamethasone, overnight | activation, % at 9.1 µM | 1% of 370,000 active; in the data active = activation above about 7.8%
SMARCA2 act conf: SMARCA2 activation, confirmation screen | shares compounds with SMARCA2 act | MG213 cells, MMTV-luciferase with dexamethasone, luminescence, overnight; MG213 cells expressing E1A, Rb sequestered; DMSO wells 0%, reference activator 100% | activation, % at 9.1 µM | 30% of 3,500 active;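 active = activation above its plate's cutoff, the mean activation of tested wells plus 3 SD, cut at about 7.9% in these data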
VP16 Luc act: counter-screen for SMARCA2 activators: GAL4-VP16 luciferase reporter activation; shares compounds with SMARCA2 act; HEK293 GAL4-VP16 pG5luc reporter, luciferase luminescence; scaled: DMSO wells 0%, SAHA wells 100%; activation, % at 9.1 µM; 41% of 3,500 active; AID 686939;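 active = activation above the solvent-only control well mean plus 3 SD, averaged across control plates, cut at about 5.2% in these data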
Each line names hits and unclear results; the compound was inactive in the other large screens (follow-up assays come after a bar, where shown).

Cc1ccc(NC(=O)c2ccc([N+](=O)[O-])cc2Cl)nc1	SMARCA2 act 9.1 | SMARCA2 act conf inactive | VP16 Luc act 9.7
N#Cc1cc(-c2ccccc2)nc(NN)n1	none
O=C(CN1CCCCCC1)Nc1cccc([N+](=O)[O-])c1	none
Fc1cc(F)c2nc(N3CCCC3)sc2c1	SMARCA2 act 8.4 | SMARCA2 act conf inactive | VP16 Luc act inactive
Cn1c(SCC(=O)O)nnc1-c1cccc(NC(=O)c2cccc3ccccc23)c1	none
CN[C@H]1C[C@H]2c3cc(-c4ccccc4C)ccc3CCN2C[C@H]1[C@H](C)O	SMARCA2 act 9.6 (no result: FAS-TE inh, FXN GAA850 act) | SMARCA2 act conf inactive | VP16 Luc act inactive
CCOC1=C2CN(S(=O)(=O)c3ccc(C)cc3)C(c3ccc(CC)cc3)CC2n2c(=O)n(-c3ccccc3)c(=O)n2C1 (centres undefined)	none (no result: FAS-TE inh, FXN GAA850 act)
O=C(c1ccc(F)cc1)c1cc2ccccc2o1	SMARCA2 act 11 | SMARCA2 act conf inactive | VP16 Luc act 7.4
COc1ccc(Nc2nc(N)nc(CSc3nccn3C)n2)cc1	SMARCA2 act 8.7 | SMARCA2 act conf inactive | VP16 Luc act 8.2
CC(=Nc1cccc(O)c1)c1sc2ccccc2c1O	SMARCA2 act 14 | SMARCA2 act conf 8.1 | VP16 Luc act 13
Cc1nn2cc(-c3ccc(Cl)cc3)nc2s1	SMARCA2 act 8.7 | SMARCA2 act conf inactive | VP16 Luc act 10
CC(=Nc1ccc(C)cc1C)c1sc2ccccc2c1O	SMARCA2 act 15 | SMARCA2 act conf inactive | VP16 Luc act 11
CC(OC(=O)c1ccc(-n2cnnn2)cc1)C(=O)Nc1ccccc1[N+](=O)[O-] (centres undefined)	none
COCCn1c(=O)[nH]c2cc(C(=O)Nc3nnc(C)s3)ccc21	SMARCA2 act 8.2 | SMARCA2 act conf inactive | VP16 Luc act inactive
CN(C)c1ccc(NC(=O)c2ccc([N+](=O)[O-])cc2Cl)cc1	SMARCA2 act 9.7 | SMARCA2 act conf 7.9 | VP16 Luc act 12
Cc1cccc(C(=O)N2CCCC(CCC(=O)N3CCN(c4ccccn4)CC3)C2)c1C (centres undefined)	none
C[C@H](O)[C@@H]1CN2CCc3c([nH]c4c(-c5ccccc5)cccc34)[C@@H]2C[C@@H]1N(C)CC1CCCCC1	none (no result: FAS-TE inh, FXN GAA850 act)
COc1ccc(-c2c(C)oc3c(CN4CCCCC4C)c(O)ccc3c2=O)cc1OC (centres undefined)	none
O=C(CN1C(=O)CC(c2ccccc2)=Nc2ccccc21)NCc1ccccc1	none
Cc1cc(C)c2c(n1)sc1c(N3CCN(CCO)CC3)ncnc12	SMARCA2 act 8.5 | SMARCA2 act conf inactive | VP16 Luc act inactive
CC(C)OC(=O)CSc1nc(-c2ccc(F)cc2)cc(C(F)(F)F)n1	none
CCOC(=O)c1nc(N/N=C/c2ccccc2)sc1Br	none
CN(C(=O)CN1CCN(c2cc(-c3ccc(-c4ccccc4)cc3)ncn2)CC1)c1ccccc1	none
COc1cccc(/C=C/C(=O)OCC(=O)Nc2cccc(S(=O)(=O)N3CCCCC3)c2)c1OC	none
O=C(Cn1cc(C(F)(F)F)ccc1=O)N1CCc2ccccc2C1	SMARCA2 act 8.0 | SMARCA2 act conf inactive | VP16 Luc act inactive
CCOC(=O)c1cnn(CCOC(=O)C2CC2)c1NC(=O)C1CC1	none
OC[C@H]1O[C@@H](c2nc(-c3ccc(C4OCCO4)cc3)no2)[C@H](O)[C@@H]1O	none
CCOC(=O)CCSc1nc(C)c2cc(OC)ccc2n1	SMARCA2 act 10 | SMARCA2 act conf 9.0 | VP16 Luc act 11
COc1ccc(S(=O)(=O)NCc2ccco2)cc1N(C)S(=O)(=O)c1ccccc1	none
CC1CCCC(NC(=O)COC(=O)/C=C/c2ccc(F)cc2)C1C (centres undefined)	none
COc1ccc(NC(=O)c2c(F)c(F)c(F)c(F)c2F)cc1Cl	none
Cc1ccc(NC(=O)C2CCCN2C(=O)NC2CCCCC2)cc1F (centres undefined)	none
COC(=O)CC1(C(=O)OC)Oc2ccccc2C(=O)N1c1ccc(F)cc1F (centres undefined)	none
O=C(Nc1nc2ccsc2c(=O)s1)c1ccco1	SMARCA2 act 13 | SMARCA2 act conf 10.0 | VP16 Luc act 6.4
COc1ccc(-c2cc(C(=O)Nc3ccc(NC(C)=O)cc3)[nH]n2)c(C)c1	SMARCA2 act 9.6 | SMARCA2 act conf inactive | VP16 Luc act inactive
CC1=C(C(=O)N2CCOCC2)CC(CC(=O)NC2CCCC2)C(=O)N1Cc1ccc(C(C)(C)C)cc1 (centres undefined)	none
CCOc1ccc(C(=S)NC2CCCCC2)cc1OC	none
CCN1CCN(c2ccc(NC(=O)c3ccco3)cc2)CC1	SMARCA2 act 8.3 | SMARCA2 act conf inactive | VP16 Luc act inactive
N#C/C(=N/Nc1ccccc1F)C(=N)N1CCOCC1	SMARCA2 act 9.4 | SMARCA2 act conf 11 | VP16 Luc act inactive
Oc1cccc(Nc2ncnc3ccccc23)c1	SMARCA2 act 8.1 | SMARCA2 act conf inactive | VP16 Luc act inactive
COC(=O)c1cnc(SCc2ccc(C)cc2)n1C	none
COc1cc(-c2ccc(=O)[nH]n2)ccc1OC(F)F	SMARCA2 act 8.1 | SMARCA2 act conf 15 | VP16 Luc act inactive
CCN(CC(=O)NCc1cccs1)C(=O)c1cc(Br)ccc1O	none
O=C(CN1C(=O)S/C(=C/C=C/c2ccccc2)C1=O)Nc1ccc(C(=O)O)cc1	SMARCA2 act 12 | SMARCA2 act conf inactive | VP16 Luc act inactive
C/C(=N\Nc1cccc([N+](=O)[O-])c1)c1ccccc1O	SMARCA2 act 12 | SMARCA2 act conf inactive | VP16 Luc act inactive
O=S(=O)(Cc1ccccc1Cl)CC(O)COc1ccccc1Cl (centres undefined)	SMARCA2 act 8.4 | SMARCA2 act conf inactive | VP16 Luc act inactive
COc1ccc(NC(=O)c2cc(F)cc(F)c2)cc1Cl	SMARCA2 act 9.0 | SMARCA2 act conf inactive | VP16 Luc act inactive
COc1ccc(C2CC(c3ccccc3)=NN2c2ccc(S(N)(=O)=O)cc2)cc1OC (centres undefined)	none
N#Cc1ccc(-n2c(-c3ccccc3)nnc2-c2ccccc2)cc1C#N	none
O=C1OCCN1C(=O)[C@H]1[C@H](c2ccc(F)cc2)C(c2ccccc2)=NN1c1ccccc1	none
CC(c1ccccc1C(O)(c1ccccc1)c1ccccc1)N(C)C (centres undefined)	none
COc1cccc(C2(c3cccc(OC)c3)CC2C(=O)Nc2cccc3ccccc23)c1 (centres undefined)	SMARCA2 act 9.6 | SMARCA2 act conf inactive | VP16 Luc act inactive
CCCCN(CCCC)CCCNC(=O)Cn1cc(C)c(=O)[nH]c1=O	none (no result: FAS-TE inh, FXN GAA850 act)
COCCNC(=O)/C(C#N)=C/c1ccc2c(c1)OCO2	SMARCA2 act 9.1 | SMARCA2 act conf inactive | VP16 Luc act inactive
CC(=O)OCCCNc1cc(Sc2ccc(C)cc2)c2nonc2c1[N+](=O)[O-]	none
